# Results from PubChem BioAssay AID1159580 (chemical genetic matrix, 2015).
# Out of some 5,500 compounds screened, about 2,000 (36%) were called active. Another 18% or so got no clear call; they are omitted. The list shows a part of the results. Unmarked numbers belong to inactive results. Rule as the data show it: active = normalized growth mostly below about 0.91 (no sharp cut-off); inconclusive = no clear call, values can overlap the other calls; inactive = mostly above about 0.92.
# Assay: chemical genetic growth profiling, strain panel (AID 1159580);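 also: tested at 20 µM; growth read once vehicle control cultures reached saturation at 30 °C; 1 = growth at the plate median or of vehicle wells; lower values mean less growth of the strain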
# Details: growth OD
smiles,measurement,setting,value
O=C1c2ccccc2C(=O)c2c1ccc(O)c2O,normalized growth,"S. cerevisiae deletion strains, locus YJL187C, strain SWE1, stronger effect = lower value",0.524 (active)
same,normalized growth,"S. cerevisiae deletion strains, locus YJR066W, strain TOR1, stronger effect = lower value",0.565 (active)
same,normalized growth,"S. cerevisiae deletion strains, locus YKL009W, strain mrt4, stronger effect = lower value",0.907
same,normalized growth,"S. cerevisiae deletion strains, locus YKL068W, stronger effect = lower value",0.854 (active)
same,normalized growth,"S. cerevisiae deletion strains, locus YKL085W, strain MDH1 (second series), stronger effect = lower value",0.868 (active)
same,normalized growth,"S. cerevisiae deletion strains, locus YKL085W, strain MDH1, stronger effect = lower value",0.868 (active)
same,normalized growth,"S. cerevisiae deletion strains, locus YKL160W, strain elf1, stronger effect = lower value",0.568 (active)
same,normalized growth,"S. cerevisiae deletion strains, locus YKL190W, strain CNB1, stronger effect = lower value",0.286 (active)
same,normalized growth,"S. cerevisiae deletion strains, locus YKR001C, strain vps1, stronger effect = lower value",0.26 (active)
same,normalized growth,"S. cerevisiae deletion strains, locus YKR026C, strain gcn3, stronger effect = lower value",0.744 (active)
same,normalized growth,"S. cerevisiae deletion strains, locus YKR091W, strain srl3, stronger effect = lower value",0.714 (active)
same,normalized growth,"S. cerevisiae deletion strains, locus YLL001W, strain dnm1, stronger effect = lower value",0.492 (active)
same,normalized growth,"S. cerevisiae deletion strains, locus YLL026W, stronger effect = lower value",0.576 (active)
same,normalized growth,"S. cerevisiae deletion strains, locus YLL041C, strain sdh2, stronger effect = lower value",0.733 (active)
same,normalized growth,"S. cerevisiae deletion strains, locus YLR027C, strain aat2, stronger effect = lower value",0.578 (active)
same,normalized growth,"S. cerevisiae deletion strains, locus YLR039C, strain RIC1, stronger effect = lower value",0.149 (active)
same,normalized growth,"S. cerevisiae deletion strains, locus YLR058C, strain SHM2, stronger effect = lower value",0.203 (active)
same,normalized growth,"S. cerevisiae deletion strains, locus YLR102C, strain apc9, stronger effect = lower value",0.516 (active)
same,normalized growth,"S. cerevisiae deletion strains, locus YLR113W, strain HOG1, stronger effect = lower value",0.56 (active)
same,normalized growth,"S. cerevisiae deletion strains, locus YLR221C, strain rsa3, stronger effect = lower value",0.538 (active)
same,normalized growth,"S. cerevisiae deletion strains, locus YLR258W, strain gsy2, stronger effect = lower value",0.58 (active)
same,normalized growth,"S. cerevisiae deletion strains, locus YLR262C, strain YPT6 (second series), stronger effect = lower value",0.201 (active)
same,normalized growth,"S. cerevisiae deletion strains, locus YLR268W, strain sec22, stronger effect = lower value",0.194 (active)
same,normalized growth,"S. cerevisiae deletion strains, locus YLR320W, strain mms22, stronger effect = lower value",0.374 (active)
same,normalized growth,"S. cerevisiae deletion strains, locus YLR342W, strain FKS1, stronger effect = lower value",0.453 (active)
same,normalized growth,"S. cerevisiae deletion strains, locus YLR357W, strain rsc2, stronger effect = lower value",0.579 (active)
same,normalized growth,"S. cerevisiae deletion strains, locus YLR370C, strain arc18, stronger effect = lower value",0.539 (active)
same,normalized growth,"S. cerevisiae deletion strains, locus YLR371W, strain rom2, stronger effect = lower value",0.316 (active)
same,normalized growth,"S. cerevisiae deletion strains, locus YLR384C, strain iki3, stronger effect = lower value",0.574 (active)
same,normalized growth,"S. cerevisiae deletion strains, locus YLR418C, strain cdc73, stronger effect = lower value",0.225 (active)
same,normalized growth,"S. cerevisiae deletion strains, locus YML016C, strain PPZ1, stronger effect = lower value",0.195 (active)
same,normalized growth,"S. cerevisiae deletion strains, locus YML032C, strain rad52, stronger effect = lower value",0.487 (active)
same,normalized growth,"S. cerevisiae deletion strains, locus YML120C, strain ndi1, stronger effect = lower value",0.602 (active)
same,normalized growth,"S. cerevisiae deletion strains, locus YML124C, strain tub3, stronger effect = lower value",0.547 (active)
same,normalized growth,"S. cerevisiae deletion strains, locus YMR058W, strain fet3, stronger effect = lower value",0.444 (active)
same,normalized growth,"S. cerevisiae deletion strains, locus YMR078C, strain ctf18, stronger effect = lower value",0.455 (active)
same,normalized growth,"S. cerevisiae deletion strains, locus YMR125W, strain sto1, stronger effect = lower value",0.773 (active)
same,normalized growth,"S. cerevisiae deletion strains, locus YMR129W, stronger effect = lower value",0.69 (active)
same,normalized growth,"S. cerevisiae deletion strains, locus YMR205C, strain PFK2, stronger effect = lower value",0.423 (active)
same,normalized growth,"S. cerevisiae deletion strains, locus YMR223W, strain ubp8, stronger effect = lower value",0.408 (active)
same,normalized growth,"S. cerevisiae deletion strains, locus YMR231W, strain pep5, stronger effect = lower value",0.641 (active)
same,normalized growth,"S. cerevisiae deletion strains, locus YMR263W, strain SAP30, stronger effect = lower value",0.295 (active)
same,normalized growth,"S. cerevisiae deletion strains, locus YMR307W, strain GAS1, stronger effect = lower value",0.167 (active)
same,normalized growth,"S. cerevisiae deletion strains, locus YNL067W, strain RPL9B, stronger effect = lower value",0.324 (active)
same,normalized growth,"S. cerevisiae deletion strains, locus YNL071W, strain lat1, stronger effect = lower value",0.386 (active)
same,normalized growth,"S. cerevisiae deletion strains, locus YNL128W, strain TEP1, stronger effect = lower value",0.216 (active)
same,normalized growth,"S. cerevisiae deletion strains, locus YNL153C, strain GIM3, stronger effect = lower value",0.28 (active)
same,normalized growth,"S. cerevisiae deletion strains, locus YNL183C, strain NPR1, stronger effect = lower value",0.596 (active)
same,normalized growth,"S. cerevisiae deletion strains, locus YNL209W, strain ssb2, stronger effect = lower value",0.265 (active)
same,normalized growth,"S. cerevisiae deletion strains, locus YNL233W, strain BNI4, stronger effect = lower value",0.246 (active)
same,normalized growth,"S. cerevisiae deletion strains, locus YNL248C, strain rpa49, stronger effect = lower value",0.458 (active)
same,normalized growth,"S. cerevisiae deletion strains, locus YNL250W, strain rad50, stronger effect = lower value",0.895 (active)
same,normalized growth,"S. cerevisiae deletion strains, locus YNL271C, strain bni1, stronger effect = lower value",0.828 (active)
same,normalized growth,"S. cerevisiae deletion strains, locus YNL298W, strain CLA4, stronger effect = lower value",0.775 (active)
same,normalized growth,"S. cerevisiae deletion strains, locus YNL307C, strain MCK1, stronger effect = lower value",0.188 (active)
same,normalized growth,"S. cerevisiae deletion strains, locus YNL322C, strain KRE1 (second series), stronger effect = lower value",0.726 (active)
same,normalized growth,"S. cerevisiae deletion strains, locus YNR049C, strain mso1, stronger effect = lower value",0.659 (active)
same,normalized growth,"S. cerevisiae deletion strains, locus YNR052C, strain pop2, stronger effect = lower value",0.218 (active)
same,normalized growth,"S. cerevisiae deletion strains, locus YOL012C, strain htz1",0.219
same,normalized growth,"S. cerevisiae deletion strains, locus YOL147C, strain pex11, stronger effect = lower value",0.362 (active)
same,normalized growth,"S. cerevisiae deletion strains, locus YOR001W, strain rrp6, stronger effect = lower value",0.608 (active)
same,normalized growth,"S. cerevisiae deletion strains, locus YOR061W, strain CKA2, stronger effect = lower value",0.237 (active)
same,normalized growth,"S. cerevisiae deletion strains, locus YOR069W, strain VPS5, stronger effect = lower value",0.314 (active)
same,normalized growth,"S. cerevisiae deletion strains, locus YOR070C, strain gyp1, stronger effect = lower value",0.496 (active)
same,normalized growth,"S. cerevisiae deletion strains, locus YOR080W, strain dia2, stronger effect = lower value",0.638 (active)
same,normalized growth,"S. cerevisiae deletion strains, locus YOR083W, strain WHI5, stronger effect = lower value",0.475 (active)
same,normalized growth,"S. cerevisiae deletion strains, locus YOR106W, strain vam3, stronger effect = lower value",0.302 (active)
same,normalized growth,"S. cerevisiae deletion strains, locus YOR136W, strain idh2, stronger effect = lower value",0.433 (active)
same,normalized growth,"S. cerevisiae deletion strains, locus YOR144C, strain elg1, stronger effect = lower value",0.561 (active)
same,normalized growth,"S. cerevisiae deletion strains, locus YOR184W, strain ser1, stronger effect = lower value",0.209 (active)
same,normalized growth,"S. cerevisiae deletion strains, locus YOR231W, strain MKK1, stronger effect = lower value",0.707 (active)
same,normalized growth,"S. cerevisiae deletion strains, locus YOR265W, strain rbl2, stronger effect = lower value",0.503 (active)
same,normalized growth,"S. cerevisiae deletion strains, locus YOR270C, strain vph1, stronger effect = lower value",0.278 (active)
same,normalized growth,"S. cerevisiae deletion strains, locus YOR290C, strain snf2, stronger effect = lower value",0.41 (active)
same,normalized growth,"S. cerevisiae deletion strains, locus YOR316C, strain cot1, stronger effect = lower value",0.474 (active)
same,normalized growth,"S. cerevisiae deletion strains, locus YPL051W, strain arl3, stronger effect = lower value",0.295 (active)
same,normalized growth,"S. cerevisiae deletion strains, locus YPL078C, strain atp4, stronger effect = lower value",0.471 (active)
same,normalized growth,"S. cerevisiae deletion strains, locus YPL106C, strain sse1, stronger effect = lower value",0.502 (active)
same,normalized growth,"S. cerevisiae deletion strains, locus YPL240C, strain hsp82, stronger effect = lower value",0.613 (active)
same,normalized growth,"S. cerevisiae deletion strains, locus YPL256C, strain CLN2, stronger effect = lower value",0.749 (active)
same,normalized growth,"S. cerevisiae deletion strains, locus YPR119W, strain clb2, stronger effect = lower value",0.558 (active)
same,normalized growth,"S. cerevisiae deletion strains, locus YPR141C, strain kar3, stronger effect = lower value",0.854 (active)
same,normalized growth,"S. cerevisiae deletion strains, locus YPR163C, strain tif3, stronger effect = lower value",0.214 (active)
same,normalized growth,"S. cerevisiae deletion strains, locus YPR167C, strain met16, stronger effect = lower value",0.377 (active)
same,normalized growth,"S. cerevisiae deletion strains, strain wtn01, stronger effect = lower value",0.295 (active)
same,normalized growth,"S. cerevisiae strains, strain wild type, stronger effect = lower value",0.166 (active)
